PubChem BioAssay AID488965 (Broad Institute, 2010)
Values joined by “and” are separate entries in the source; they are usually repeats but may differ in a detail not shown here. Equal values may be shown once. Hit rate of the full screen: of about 340,000 compounds, about 210 (0.062%) were called active. Cut-off read from the data, not from the text of the source: active = inhibition above about 30% (passing the limit was not always enough); inconclusive = no clear call, values can overlap the other calls. For the sample, actives were picked, then their nearest neighbours and some compounds at random.

These compounds were tested on PvdQ acylase [Pseudomonas aeruginosa LESB58] (assay: P. aeruginosa PvdQ acylase inhibitors, primary screen, biochemical, fluorescence, plate reader and imaging, single point (AID 488965;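 note: 0% = vehicle neutral wells and 100% = reference inhibitor wells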)). Settings: purified PvdQ acylase, at 10 µM, hits give high values.

inhibition, inactive:
O=C(COC(=O)/C=C/c1cccs1)NC1CCCCC1 -1.95%
Cc1nn(CCOc2ccc(Br)cc2)c(C)c1[N+](=O)[O-] -14%
COc1ccc(N(C)C(=O)C2CCN(S(=O)(=O)c3cccc4nsnc34)CC2)cc1 -10.1%
CN1C(C(=O)NCc2ccco2)CC2Cn3c(nc4ccccc43)C21 (configuration not stated) -1.69%
O=C(Nc1ccc(OCC(=O)N2CCOCC2)cc1)c1cc(F)c(F)cc1Cl -15.7%
O=C(NCCc1ccccc1)C1CCC(Cn2c(=O)c3ccccc3n(Cc3cccnc3)c2=O)CC1 (configuration not stated) -13.5%
CCOC(=O)C1CCCN(C(=O)C2CCN(c3nnc(-n4cccc4)s3)CC2)C1 (configuration not stated) -9.35%
CCCCNC(=O)N1CCN(S(C)(=O)=O)CC1 -13.6%
CC[C@]12c3[nH]c4ccc(Cl)cc4c3CCN1C(=O)[C@@H](CC(=O)NCCCOC)C[C@@H]2C(=O)N1CCN(C(=O)c2ccco2)CC1 -13.8%
COc1cc([C@H](Cc2ccccc2)NC(C)=O)oc(=O)c1 -11.2%
Cc1nnc(SC(C)C(=O)Nc2ccc(S(=O)(=O)NC3CCCCC3)cc2)s1 (configuration not stated) 7.56%
CCN(CC)c1ccc(NC(=O)c2ccc(Cl)nc2)cc1 -15.1%
CC1(C)Cc2cccc(OCC(=O)N3CCN(c4ccc([N+](=O)[O-])cc4)CC3)c2O1 3.43%
CCOc1ccc(/C=C(/NC(=O)c2ccccc2)C(=O)NCCC(=O)O)cc1 3.82%
CC(OC(=O)CCc1nc(=O)c2ccccc2n1C)C(=O)NCc1ccc2c(c1)OCO2 (configuration not stated) 11.9%
COc1ccccc1C1=CC(=O)C[C@H](c2ccc(F)cc2)C1 2.08%
O=C(NCCc1ccccc1)C1CC1 11.7%
Cc1cc(C)c2c(NC(=O)C3CC3)nn(C)c2n1 3.4%
Cn1cc(-c2ccccc2)cc(C#N)c1=O -0.186%
CCCCCN(C(=O)NC(=O)Nc1ccccc1OC)S(C)(=O)=O -5.97%
CCc1ccc(CNC(=O)C2CCN(c3nnc(C)c4c(C)n(-c5ccc(C)cc5)nc34)CC2)cc1 -8.9%
COc1ccc(OCC(=O)NN2Cc3ccccc3C2=N)cc1 7.9%
Cc1c(C(=O)NC(=S)NCc2cccnc2)oc2ccccc12 -8.97%
CN(C)c1ccc(/C=C/C(=O)c2ccc(C(C)(C)C)cc2)cc1[N+](=O)[O-] 7.14%
NS(=O)(=O)c1ccc(NC(=S)N2CCCC2)cc1 9.11%
C#CCOCCOCCOCCNc1nc(N2CCN(C(=O)[C@H](CO)n3cc([C@@H](N)C(C)C)nn3)CC2)nc(N2CCN(C(=O)[C@H](CCC(=O)O)n3cc([C@@H](N)[C@H](C)CC)nn3)CC2)n1 -4.25%
COc1ccc(Cn2c(-c3ccc(Cl)cc3)c[n+]3ccccc23)cc1 -9.83%
Cc1ccc(CNC(=O)CC(NC(=O)c2ccccc2)c2ccccc2)cc1 (configuration not stated) -6.05%
Cc1ccccc1N1CC(C(=O)Nc2ccc(S(=O)(=O)N3CCCC3)cc2)CC1=O (configuration not stated) -17.2%
Cc1ccc(C(=O)COC(=O)c2cccc(N3C(=O)c4c(C)nc5ccccc5c4C3=O)c2)cc1C -0.235% and -7.76%
Cn1nccc1C(=O)N1CCCC(C(=O)c2ccc(Oc3ccccc3)cc2)C1 (configuration not stated) -15.6%
CCn1c2ccccc2c2cc(NC(=O)C/C(C)=N/NC(=O)c3ccccc3N)ccc21 -14.8%
